Measurements published in PubChem BioAssay AID1220 (Sanford-Burnham Center for Chemical Genomics, 2008).
Out of some 190,000 compounds screened, about 1,300 (0.68%) were called active. Rule as the data show it: active = inhibition above about 50%; inactive = the rest. This excerpt belongs to a sample that is enriched for actives.

What follows are molecules tested against Mannose-6-phosphate isomerase (Homo sapiens) (UniProt P34949) (assay: MPI inhibition at elevated mannose 6-phosphate – biochemical, fluorescence intensity, high mannose 6-phosphate, primary screen (AID 1220)). Details: recombinant PMI enzyme, coupled fluorescence intensity; at 20 µM; hits give high values.
Mannose-6-phosphate isomerase (Homo sapiens), sequence (P34949 whole entry, looked up): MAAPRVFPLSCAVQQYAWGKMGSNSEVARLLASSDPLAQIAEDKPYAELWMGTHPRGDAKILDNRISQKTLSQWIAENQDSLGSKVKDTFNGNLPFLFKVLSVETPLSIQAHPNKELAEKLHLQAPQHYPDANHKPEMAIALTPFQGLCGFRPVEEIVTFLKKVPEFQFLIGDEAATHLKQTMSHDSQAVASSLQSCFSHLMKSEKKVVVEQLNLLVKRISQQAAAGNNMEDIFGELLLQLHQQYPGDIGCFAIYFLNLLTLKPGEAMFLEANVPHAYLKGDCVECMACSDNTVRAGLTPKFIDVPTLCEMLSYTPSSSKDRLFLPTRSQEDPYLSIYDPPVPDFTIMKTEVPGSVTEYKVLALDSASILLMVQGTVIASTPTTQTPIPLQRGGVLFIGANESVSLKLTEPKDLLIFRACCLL

SMILES	inhibition
O=[N+]([O-])c1ccc(O)c(C=Nc2ccc3c(c2)OCCO3)c1	52.8% (active)
COc1ccc(/C(C)=N\NS(=O)(=O)c2ccccc2)cc1OC	4.4% (inactive)
C#CCOCCOCCOCCNc1nc(N2CCN(C(=O)[C@H](CCC(=O)O)n3cc(C(N)Cc4ccc(O)cc4)nn3)CC2)nc(N2CCN(C(=O)[C@H](CCC(=O)O)n3cc(C(N)[C@H](C)CC)nn3)CC2)n1 (stereo partly specified)	-33.1% (inactive)
Oc1c(C(Nc2ccccn2)c2cccnc2)cc(Cl)c2cccnc12 (stereo unspecified)	43.5% (inactive)
CCOc1cc(NC(=S)NCC2CCCO2)c(OCC)cc1NC(=O)c1cccc(C)c1 (stereo unspecified)	17% (inactive)
O=C(CCl)Nc1cc(S(=O)(=O)N2CCCCCC2)ccc1Cl	4.5% (inactive)
O=C(CCN1C(=O)c2ccccc2C1=O)N(CCO)Cc1ccccc1	0.1% (inactive)
C=CCN(C(=O)CCC(=O)Nc1cc(C)on1)C(C(=O)NC1CCCC1)c1cccnc1 (stereo unspecified)	12.1% (inactive)
CC(C)c1ccc(C2CC(=O)N3CN(C)CSC3=C2C#N)cc1 (stereo unspecified)	28.9% (inactive)
CCC(=O)Nc1nc2c(s1)COc1ccccc1-2	6.3% (inactive)
CN(C)c1ccc2c(O)cc(=O)n(C)c2c1	56.1% (active)
COc1ccc2c(c1)Cc1sc(NC(=O)c3ccccc3)nc1-2	-13.1% (inactive)
Cc1ccc(NC2=C/C(=N\S(=O)(=O)c3cccs3)c3ccccc3C2=O)c(C)c1	50.1% (active)
COc1ccc(COc2ccc(C3C(S(=O)(=O)c4ccccc4)CON3C)cc2OC)cc1 (stereo unspecified)	-2.4% (inactive)
O=C(O)c1ccccc1C(=O)Nc1ccccn1	7.2% (inactive)
CCOC(=O)N1CCC(NS(=O)(=O)c2ccc3c(c2)CCN3C(C)=O)CC1	2.5% (inactive)
CCOC(=O)CNC(=O)Nc1ccccc1C(=O)OC	-7.2% (inactive)
COc1ccc(NCc2nnc(SCC(=O)Nc3ccc(OC)cc3)n2C)cc1	-0.9% (inactive)
Cn1c(C(=O)N2CCCc3ccccc32)cc2sccc21	-3.3% (inactive)
CN1CC(=O)N(CC(=O)N2CCC(Cc3ccccc3)CC2)C1=O	-3.5% (inactive)
COc1ccc(NC(=O)/C=C/c2ccc3c(c2)OCO3)cc1	8.9% (inactive)
O=C(C/C=N/OCc1c(Cl)cccc1Cl)c1cnc(-c2ccccc2)s1	14.6% (inactive)

SMILES	inhibition
COc1cccc(C=Nc2cc(C)cc(C)c2)c1O	17.1% (inactive)
COc1ccccc1-c1nc2ccccc2nc1-c1ccccc1	12.5% (inactive)
CCN1C(=O)C(CC(=O)Nc2ccccc2)S/C1=N\c1ccccn1 (stereo unspecified)	-2.2% (inactive)
CC1=CCC2COC(c3ccc[n+](Cc4ccccc4)c3)C1C2 (stereo unspecified)	43.6% (inactive)
CCOc1ccc(N=C(C)c2ccccc2O)cc1	55.9% (active)
CCN1/C(=C/c2ccc3ccccc3[n+]2CC)C=Cc2ccccc21	17.7% (inactive)
CC(C)Cn1c(N2CCN(CC(=O)Nc3ccc(Cl)cc3)CC2)nc2ccccc21	13.8% (inactive)
COc1cc2cnncc2cc1OC	-4.8% (inactive)
Cc1nc2c(c(=O)n1CCC1=CCCCC1)c1nc3ccccc3nc1n2/N=C/c1ccco1	15.8% (inactive)
COc1ccc(N2C(=O)/C(=C\c3ccco3)N=C2SCC(=O)N(C(C)C)C(C)C)cc1Cl	2.5% (inactive)
CC1=CC2(O)OCCN(CCO)C2=CC1=O (stereo unspecified)	57.4% (active)
C#CCNC(=O)C1CCN(c2ccc(S(=O)(=O)N3CCOCC3)cc2Cl)CC1	-1.4% (inactive)
O=C1CCCC(O)=C1C1C2=C(CCCC2=O)Oc2ccccc21 (stereo unspecified)	6.5% (inactive)
Cc1ccc(S(=O)(=O)/N=C(\c2ccccc2)N(C)S(=O)(=O)c2ccccc2)cc1	-11.9% (inactive)
CN1C(=O)CC(C(=O)O)SC1=Nc1ccc(F)cc1 (stereo unspecified)	-4.1% (inactive)
Cc1cccc(N2C(=O)c3cccc(Oc4ccc(Cl)cc4)c3C2=O)c1	13.8% (inactive)
Cc1nc(-c2ccc(C(=O)Nc3ccccc3F)cc2)cs1	-3.7% (inactive)
Cc1cc(C)n2c(Nc3ccc4c(c3)OCCO4)c(-c3ccc(C)o3)nc2n1	0.2% (inactive)
O=C(NCc1ccccc1)NC1CCCCC1	5.5% (inactive)
CCOC(=O)c1c(C)[nH]c(C)c1C(=O)COC(=O)c1ccc(S(=O)(=O)N(CC)CC)cc1	4.4% (inactive)
COc1cccc(-n2c(C)c3c(OC)cccc(=O)c3c2C)c1	61% (active)
CC(C)Cn1c(N)c(C(=O)NCCN2CCOCC2)c2nc3ccccc3nc21	20.7% (inactive)

SMILES	inhibition
CN(C)S(=O)(=O)c1cccc(NC(=O)c2ccc(N3CCOCC3)c([N+](=O)[O-])c2)c1	8.9% (inactive)
CC1CCc2c(sc(NC(=O)CSc3nnc(-c4ccccc4)o3)c2C#N)C1 (stereo unspecified)	57.2% (active)
CONC(=O)c1cc(OCC(F)(F)F)ccc1OCC(F)(F)F	-7.9% (inactive)
NC(=O)c1cccc(N=Cc2cc(Cl)cc(Cl)c2O)c1	55.3% (active)
O=c1[nH]c2ccccc2c(O)c1-c1cc2ccccc2oc1=O	-2.4% (inactive)
N#CC(C#N)=C1C=C2C=C(N3CCOCC3)CCC2CC1 (stereo unspecified)	55.3% (active)
C/C(=N\Nc1ccc(F)cc1F)c1ccc(N2CCOCC2)cc1	-144% (inactive)
Cc1ccc(-n2c(C)cc(C(=O)COc3cccnc3[N+](=O)[O-])c2C)cc1	54.5% (active)
CCC(=O)NC(c1ccc(OC)cc1)c1c(O)ccc2ccccc12 (stereo unspecified)	44.2% (inactive)
O=CN1CCN(C(C(=O)NC2CCCCC2)c2cc3c(cc2[N+](=O)[O-])OCO3)CC1 (stereo unspecified)	58.3% (active)
O=C(NNc1cc(N2CCOCC2)nc(N2CCOCC2)n1)c1ccc([N+](=O)[O-])cc1	56.3% (active)
CCOc1ccc(Br)cc1/C=N/O	16.4% (inactive)
COc1cccc(NC(=O)CSc2nc3c(c(=O)n2C)SC(C)C3)c1 (stereo unspecified)	2.4% (inactive)
Cc1ccc2c(Cl)cc(Cl)c(OCC(=O)O)c2n1	9.9% (inactive)
O=C1C=C(Nc2ccccc2O)c2ccccc2C1=O	62.6% (active)
COc1cc(OC)c(C2CC(=O)N3CN(c4ccc(C)cc4)CSC3=C2C#N)cc1OC (stereo unspecified)	28.2% (inactive)
NC(=O)c1cc2ccccc2o/c1=N/NC(=O)c1cccs1	2.2% (inactive)
CC(/C=N/Nc1nc(C)cc(=O)[nH]1)=C\c1ccccc1	-78.9% (inactive)
Cc1csc(NC(=O)c2ccccc2[N+](=O)[O-])n1	-6.4% (inactive)
CN1CCN(/C=C2\SC(=S)NC2=O)CC1	-4.7% (inactive)
CCOc1ccc(OCC)c(S(=O)(=O)NNC(=O)c2c(C)nc3ccccn23)c1	-3.5% (inactive)
CC(Oc1ccc(Br)cc1)C(=O)NCc1ccccn1 (stereo unspecified)	-0.8% (inactive)

SMILES	inhibition
O=C(CCCCCn1c(=O)[nH]c2ccccc2c1=O)N1CCN(Cc2ccc3c(c2)OCO3)CC1	-4% (inactive)
COc1ccc(N2C(C(C)=O)=NN(c3ccccc3)C2c2cccs2)cc1 (stereo unspecified)	10.7% (inactive)
COc1cc(CNCCCCO)ccc1OCc1ccccc1F	2.9% (inactive)
O=C(CSCc1ccccc1)N/N=C/c1ccc(OCC(=O)N2CCCCC2)cc1	2% (inactive)
Cc1cc(C)cc(NC(=S)Nc2ccc3cn[nH]c3c2)c1	21.3% (inactive)
Cc1ccn2c(-c3csc(NCc4ccco4)n3)c(C)nc2c1	48.7% (inactive)
CC1(C)CC(c2nc(-c3ccccc3)cs2)CCS1 (stereo unspecified)	0.5% (inactive)
COc1cc(C2CC(=O)N3CN(c4ccccc4C)CSC3=C2C#N)cc(OC)c1OC (stereo unspecified)	11.4% (inactive)
CCC(C)(C)NC(=O)c1cc(C(=O)OC)cc([N+](=O)[O-])c1	-6.6% (inactive)
CC(=O)NC1(C(F)(F)F)NC(=O)N(c2ccc(F)cc2)C1=O (stereo unspecified)	-10.2% (inactive)
O=C(O)/C=C/C(=O)N1CCN(c2ccccc2F)CC1	2.7% (inactive)
C/C=C(\C)CN1CCc2cc(OC)c(OC)cc2C1	-34.9% (inactive)
CO/N=C/CC(=O)c1cnc(-c2ccc(Cl)cc2)s1	53.8% (active)
CCOc1ccc(N(Cc2cc3cc(OC)ccc3[nH]c2=O)C(=O)C2CCCO2)cc1 (stereo unspecified)	13.8% (inactive)
Cc1ccc(N=Cc2cc(Cc3ccccc3Cl)cc([N+](=O)[O-])c2O)c(O)c1	56.5% (active)
N#CC1=C(N)Oc2cc(O)ccc2C1c1cccs1 (stereo unspecified)	10.1% (inactive)
O=C(Cc1c(Cl)cccc1Cl)NC1=NCCS1	-5.2% (inactive)
Cc1cc(NN)nc(NS(=O)(=O)c2ccccc2)n1	5% (inactive)
CCOC(=O)CC1C(=O)NCCN1S(=O)(=O)c1ccccc1 (stereo unspecified)	-2.9% (inactive)
CCN(CC)c1cc(C)c2cc(NC(=O)c3cccs3)ccc2n1	10.3% (inactive)
N#CC1=C(N)SC2(CCCCC2)SC1c1ccccc1 (stereo unspecified)	-5.5% (inactive)
O=C(Cc1ccc(Cl)cc1)N/N=C/c1cccs1	15.1% (inactive)

SMILES	inhibition
COc1cc(CN2CCCC(C(=O)c3ccc4c5c(cccc35)CC4)C2)cc(OC)c1O (stereo unspecified)	74.7% (active)
Cc1oc2c(c1C(=O)O)C(=O)c1ccccc1C2=O	-9.6% (inactive)
Cc1cccc(N2CCN(C(=S)Nc3ccc4nc(N5CCOCC5)cc(C)c4c3)CC2C)c1 (stereo unspecified)	51.9% (active)
COc1ccc(Oc2coc3cc(OC(=O)/C=C/c4ccc(F)cc4)ccc3c2=O)cc1	-6.3% (inactive)
CCOc1cc(N2CCCC2)ccc1[N+](=O)[O-]	53.4% (active)
COc1ccc(NC(=O)C(c2cc3c(cc2[N+](=O)[O-])OCO3)N2CCN(C=O)CC2)cc1 (stereo unspecified)	65.9% (active)
CC(C)N1CC=C2C(C#N)=C(N)C(C#N)(C#N)[C@H](c3ccoc3)[C@H]2C1	58.4% (active)
COC(=O)C1=C(C)N(Cc2ccco2)C(=O)/C1=C\c1ccc([N+](=O)[O-])cc1	-22% (inactive)
Cc1ccc(NC(=S)Nc2cccc3cnccc23)cc1C	-34.8% (inactive)
CCn1c(C)nc2cc(C(=O)N/N=C/c3ccccc3C)ccc21	-6.4% (inactive)
COc1ccc(Nc2nnc(Cc3ccc(Cl)cc3)c(=O)[nH]2)c(OC)c1	19.1% (inactive)
Fc1ccccc1N1CCN(c2nnnn2-c2ccccc2)CC1	-2.8% (inactive)
Cc1cc(C)nc(N/N=C/c2ccc(N3CCOCC3)cc2)n1	4.7% (inactive)
O=c1cc(N2CCOCC2)c2ccccc2o1	4.1% (inactive)
CCOC(=O)CSc1nc2c(c(=O)[nH]c(=O)n2C)n1CCCc1ccccc1	2.2% (inactive)
COc1cc(C2C3C(=O)N(Cc4ccccc4)C(=O)C3ON2c2ccccc2)cc(OC)c1O (stereo unspecified)	54.2% (active)
CCN(CC)c1ccc(NC(=O)c2ccccc2F)cc1S(=O)(=O)Nc1ccccc1OC	-13.8% (inactive)
O=C(c1ccc(C(F)(F)F)cc1)N1CCC(=O)N(C(COCc2ccccc2)Cc2ccccc2)CC1 (stereo unspecified)	-5.1% (inactive)
